Screens (PubChem BioAssay)
Only some compounds are listed: those with a hit (about 12% of all), similar ones and a draw of the others.
HP1b binding inh = inhibitors of HP1-beta chromodomain binding to methylated histone tails; Potency, µM (doses to about 114 µM), hits mostly inhibitors; AlphaScreen HP1-beta / biotin-H3K9me3 peptide binding; AID 540317; 0.56% of 390,000 active; P83916; also: nearly all actives have a fitted effect of over 70% in size
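HP1-beta protein (50 nM final) preincubated 30 min at room temperature with biotinylated H3(1-18)K9me3 peptide (50 nM) in PBS pH 7.4, 0.01% Tween-20, then compound added for 30 min. AlphaScreen streptavidin donor/nickel chelate acceptor beads (10 ug/mL final), 30 min dark, luminescence read.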
JMJD2A Tudor = JMJD2A Tudor domain (human) inhibition | AID 504339 | O75164 | 4.4% of 390,000 active | AlphaScreen JMJD2A-Tudor / H3K4me3 peptide binding | Potency, µM (highest dose often 114 µM), most hits filed as inhibitors; also: nearly all actives have a fitted effect of over 50% in size
TDP1 inh = TDP1 (human) enzyme inhibition; Q9NUW8; recombinant TDP1, AlphaScreen DNA substrate cleavage; Potency, µM (highest dose often 130 µM), usual class: inhibitors; 0.28% of 350,000 active; also: nearly all actives have a fitted effect of over 40% in size
Target sequence (Q9NUW8 whole entry, looked up): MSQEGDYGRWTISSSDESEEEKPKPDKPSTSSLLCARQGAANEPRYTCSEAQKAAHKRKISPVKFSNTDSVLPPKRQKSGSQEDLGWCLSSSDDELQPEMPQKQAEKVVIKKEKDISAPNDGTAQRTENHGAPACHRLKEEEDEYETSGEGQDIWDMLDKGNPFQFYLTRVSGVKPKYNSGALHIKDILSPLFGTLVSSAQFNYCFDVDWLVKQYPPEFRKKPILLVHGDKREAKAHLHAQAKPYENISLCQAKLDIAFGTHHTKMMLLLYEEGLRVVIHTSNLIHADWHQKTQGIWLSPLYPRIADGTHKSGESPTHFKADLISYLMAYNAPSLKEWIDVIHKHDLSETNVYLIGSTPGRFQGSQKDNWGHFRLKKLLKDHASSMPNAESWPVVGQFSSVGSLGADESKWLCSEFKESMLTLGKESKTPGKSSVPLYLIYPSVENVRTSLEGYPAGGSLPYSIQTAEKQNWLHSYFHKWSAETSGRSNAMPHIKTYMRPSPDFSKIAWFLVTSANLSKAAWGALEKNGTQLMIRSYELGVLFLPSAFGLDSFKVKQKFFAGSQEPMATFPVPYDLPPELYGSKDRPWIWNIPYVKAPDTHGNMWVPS
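Compounds were preincubated with Tdp1 (1 nM final) for 15 min at room temperature before substrate (15 nM final) started a 5 min reaction; beads (10 ug/ml final) were then added for 10 min before AlphaScreen detection.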
Sfp inh = inhibitors of Bacillus subtilis Sfp phosphopantetheinyl transferase; 3.5% of 310,000 active; Biochemical Sfp PPTase activity, qHTS; AID 1490; Potency, µM, most hits filed as inhibitors; Q9F4F7;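 also: the enzyme is Sfp with the accession as filed and its product quenches rhodamine fluorescence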
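With Hepes-Na pH 7.6 buffer containing 10 mM MgCl2, Sfp (15 nM) modified BHQ-2-YbbR (12.5 uM) using rhodamine-CoA (5 uM). Two reads 30 minutes apart at 525/598 nm yielded each well's rate.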
G9a inh = blocks human histone lysine methyltransferase G9a; G9a H3K9 monomethylation, AlphaScreen, 2 h; 8.8% of 350,000 active; Q96KQ7; Potency, µM (top dose mostly 102 µM), hits mostly inhibitors; also: nearly all actives have a fitted effect of over 75% in size
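G9a (20 nM) was preincubated 15 min with compound, then reacted 2 h at room temperature with 500 nM biotin-H3K9 peptide and 20 µM SAM. Monomethyl-H3K9 detected by AlphaScreen using anti-H3K9me1 antibody.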
BAZ2B inh = inhibitors of human BAZ2B bromodomain; Q9UIF8; AlphaScreen BAZ2B-H3K14Ac peptide displacement; Potency, µM (top dose mostly 114 µM), usual class: inhibitors; 4.4% of 360,000 active; AID 504333; also: nearly all actives have a fitted effect of over 60% in size
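Inhibition is scored as reduced AlphaScreen emission. The BAZ2B/b-H3(5-23)K14Ac complex (50 nM each) in PBS pH 7.4, 0.01% Tween-20 meets compound (up to 110 uM) for 30 min at RT before bead addition.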
Sfp inh conf = confirmation of Bacillus subtilis Sfp PPTase inhibitors. shares compounds with Sfp inh. AID 2701. Sfp PPTase enzymatic assay, qHTS titration. Potency, µM (titrated, usually from 114 µM), most hits filed as inhibitors. 79% of 380 active
Sfp PPTase gel = Inhibits B. subtilis Sfp phosphopantetheinylation; shares compounds with Sfp inh; purified Sfp, gel-based phosphopantetheinylation read-out; Potency, µM, hits mostly inhibitors; 20% of 210 active;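 active = potency below 100 µM; inconclusive = dose-dependent response but potency above 100 µM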;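 also: potency is an IC50 for inhibitors of Sfp transfer activity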
Hits are given with their value; ! = not active in a repeat; [ ] = dose if it differs, or a comment. Unless noted, calls follow the shape of the dose curve; as a rule, active = well fitted curve in the direction sought with a large enough effect; inconclusive = small, poorly fitted or top-dose-only effect, or another doubt; inactive = no such curve, though single readings can be large; an effect the other way counts as inactive or inconclusive.

For CC(C)N(C(=O)CSc1nc2ccc(Cl)cc2[nH]1)c1ccccc1 the results were HP1b binding inh inactive, JMJD2A Tudor inactive, TDP1 inh inactive, G9a inh inconclusive and BAZ2B inh inactive.
CCN(CC)S(=O)(=O)c1ccc2c(c1)nc(CCC(=O)O)n2C was read as HP1b binding inh inactive, JMJD2A Tudor inactive[11.4 µM], TDP1 inh inactive, Sfp inh 20µM, G9a inh 25.1µM, BAZ2B inh inactive and Sfp inh conf 46.9µM.
Screening COc1ccc(/C(C)=N/N=C(\C)c2ccc(OC)cc2OC)c(OC)c1 returned HP1b binding inh inactive, JMJD2A Tudor inactive, TDP1 inh inactive, Sfp inh inactive, G9a inh inactive and BAZ2B inh inactive.
For Cc1cc(C)nc(SCc2csc(-c3ccccc3)n2)n1 the results were HP1b binding inh inactive, JMJD2A Tudor inactive, TDP1 inh inactive, Sfp inh inactive, G9a inh inactive and BAZ2B inh inactive.
CO/N=C(/C(=O)N[C@@H]1C(=O)N2C(C(=O)O)=C(CSc3cnns3)CS[C@H]12)c1csc(N)n1 was read as Sfp inh 39.8µM, G9a inh inconclusive, Sfp inh conf 52.7µM and Sfp PPTase gel 55.6µM.
Screening COc1cc(NC(=O)COC(=O)c2cnccn2)c(C)cc1[N+](=O)[O-] returned HP1b binding inh inactive, JMJD2A Tudor inactive, TDP1 inh inactive, Sfp inh inactive and BAZ2B inh inactive.
COc1cc2nc(N3CCN(C(=O)C4CCCO4)CC3)nc(N)c2cc1OC (stereo not drawn) was read as HP1b binding inh inactive, JMJD2A Tudor inconclusive, TDP1 inh inactive, Sfp inh 56.2µM!, G9a inh inconclusive, BAZ2B inh inactive, Sfp inh conf inactive and Sfp PPTase gel inconclusive.
CCCN(CCC)CCNC(=O)C1CCCN(S(=O)(=O)c2cccc3nsnc23)C1 (stereo not drawn) was read as HP1b binding inh inactive, JMJD2A Tudor inactive, TDP1 inh inactive and G9a inh inactive.
For O=C(c1ccccc1)N1CCN(C(=S)NCc2ccco2)CC1 the results were HP1b binding inh inactive, JMJD2A Tudor inactive, TDP1 inh inactive, Sfp inh 35.5µM, G9a inh inactive, Sfp inh conf 33.2µM and Sfp PPTase gel inconclusive.
OC(COC(c1ccccc1)c1ccccc1)CN1CCN(c2ccccn2)CC1 (stereo not drawn) was read as HP1b binding inh inactive, JMJD2A Tudor inactive, TDP1 inh inactive, Sfp inh inactive, G9a inh inactive and BAZ2B inh inactive.
For CCOC(=O)c1cc(-c2ccco2)nc2c1c(C)nn2CCC#N the results were HP1b binding inh inactive, JMJD2A Tudor inactive, TDP1 inh inactive, Sfp inh 28.2µM, G9a inh 11.2µM, BAZ2B inh inactive, Sfp inh conf 46.9µM and Sfp PPTase gel inactive.
`COC(=O)c1c(NC(=O)COC(=O)c2ccc(Cl)cc2[N+](=O)[O-])sc2c1CCCCC2` gave HP1b binding inh inactive, JMJD2A Tudor inactive, TDP1 inh inactive, Sfp inh 10µM, G9a inh inactive, BAZ2B inh inactive and Sfp inh conf inconclusive.
COc1ccc(CCNC(=O)C(=O)NCC(c2ccco2)S(=O)(=O)c2ccccc2)cc1 (stereo not drawn) was read as HP1b binding inh inactive, JMJD2A Tudor inactive, TDP1 inh inactive, G9a inh inactive and BAZ2B inh inactive.
For O=C(CNC(=O)COc1ccccc1)NCc1cccnc1 the results were HP1b binding inh inactive, JMJD2A Tudor inactive, TDP1 inh inactive, Sfp inh inactive, G9a inh inactive and BAZ2B inh inactive.
CSc1ncc(C(=O)NCc2ccc(C)cc2)c(C)n1 was read as HP1b binding inh inactive, JMJD2A Tudor inactive, TDP1 inh inactive, G9a inh inactive and BAZ2B inh inactive.
